# Results reported in ChEMBL document CHEMBL2218924, “A broad activity screen in support of a chemogenomic map for kinase signalling research and drug discovery” (Biochem J, 2013).
# Columns and labels:
# [1] = biological target: Serine/threonine-protein kinase SIK1 (Homo sapiens) (UniProt P57059); conditions: at 10 µM
# [2] = biological target: Serine/threonine-protein kinase PLK2 (Homo sapiens) (UniProt Q9NYY3); conditions: at 1 µM
# [3] = biological target: Serine/threonine-protein kinase PLK2 (Homo sapiens) (UniProt Q9NYY3); conditions: at 10 µM
# [4] = biological target: T1, Serine/threonine-protein kinase TAO2 (Homo sapiens) (UniProt Q9UL54); conditions: at 1 µM
# T1 sequence (whole entry): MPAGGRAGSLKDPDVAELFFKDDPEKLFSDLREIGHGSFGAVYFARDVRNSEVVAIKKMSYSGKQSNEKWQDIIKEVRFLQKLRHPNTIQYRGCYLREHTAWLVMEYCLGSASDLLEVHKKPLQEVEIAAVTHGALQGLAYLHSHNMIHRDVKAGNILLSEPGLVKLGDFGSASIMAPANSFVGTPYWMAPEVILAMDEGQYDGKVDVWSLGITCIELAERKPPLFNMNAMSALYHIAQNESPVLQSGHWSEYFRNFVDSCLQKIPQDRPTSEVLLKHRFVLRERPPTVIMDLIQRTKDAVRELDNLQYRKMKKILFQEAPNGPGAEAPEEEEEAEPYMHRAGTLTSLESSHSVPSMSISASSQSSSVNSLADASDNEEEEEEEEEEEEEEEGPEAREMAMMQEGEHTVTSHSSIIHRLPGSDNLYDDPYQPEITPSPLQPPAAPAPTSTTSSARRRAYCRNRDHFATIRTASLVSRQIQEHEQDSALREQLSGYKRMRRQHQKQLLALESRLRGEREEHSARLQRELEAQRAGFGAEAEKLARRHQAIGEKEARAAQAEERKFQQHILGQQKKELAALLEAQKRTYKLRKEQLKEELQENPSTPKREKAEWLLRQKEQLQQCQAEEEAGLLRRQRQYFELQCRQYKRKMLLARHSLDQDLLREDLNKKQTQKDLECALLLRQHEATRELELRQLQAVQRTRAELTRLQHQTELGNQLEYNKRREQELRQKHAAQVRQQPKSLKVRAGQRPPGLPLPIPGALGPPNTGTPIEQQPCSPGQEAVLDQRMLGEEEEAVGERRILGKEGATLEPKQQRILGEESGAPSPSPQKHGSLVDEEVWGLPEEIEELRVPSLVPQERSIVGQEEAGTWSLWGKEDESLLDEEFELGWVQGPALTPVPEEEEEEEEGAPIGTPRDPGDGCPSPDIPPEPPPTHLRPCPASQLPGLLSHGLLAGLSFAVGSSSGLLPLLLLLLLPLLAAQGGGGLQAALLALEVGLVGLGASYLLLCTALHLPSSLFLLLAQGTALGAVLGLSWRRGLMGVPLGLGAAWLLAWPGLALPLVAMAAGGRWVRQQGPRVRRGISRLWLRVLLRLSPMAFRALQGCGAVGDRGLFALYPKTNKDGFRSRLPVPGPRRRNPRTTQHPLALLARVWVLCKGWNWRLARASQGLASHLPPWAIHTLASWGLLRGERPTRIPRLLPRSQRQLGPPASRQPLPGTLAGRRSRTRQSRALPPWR
# [5] = biological target: T1, Serine/threonine-protein kinase TAO2 (Homo sapiens); conditions: at 10 µM
# [6] = biological target: T2, Serine/threonine-protein kinase TAO3 (Homo sapiens) (UniProt Q9H2K8); conditions: at 1 µM
# T2 sequence (whole entry): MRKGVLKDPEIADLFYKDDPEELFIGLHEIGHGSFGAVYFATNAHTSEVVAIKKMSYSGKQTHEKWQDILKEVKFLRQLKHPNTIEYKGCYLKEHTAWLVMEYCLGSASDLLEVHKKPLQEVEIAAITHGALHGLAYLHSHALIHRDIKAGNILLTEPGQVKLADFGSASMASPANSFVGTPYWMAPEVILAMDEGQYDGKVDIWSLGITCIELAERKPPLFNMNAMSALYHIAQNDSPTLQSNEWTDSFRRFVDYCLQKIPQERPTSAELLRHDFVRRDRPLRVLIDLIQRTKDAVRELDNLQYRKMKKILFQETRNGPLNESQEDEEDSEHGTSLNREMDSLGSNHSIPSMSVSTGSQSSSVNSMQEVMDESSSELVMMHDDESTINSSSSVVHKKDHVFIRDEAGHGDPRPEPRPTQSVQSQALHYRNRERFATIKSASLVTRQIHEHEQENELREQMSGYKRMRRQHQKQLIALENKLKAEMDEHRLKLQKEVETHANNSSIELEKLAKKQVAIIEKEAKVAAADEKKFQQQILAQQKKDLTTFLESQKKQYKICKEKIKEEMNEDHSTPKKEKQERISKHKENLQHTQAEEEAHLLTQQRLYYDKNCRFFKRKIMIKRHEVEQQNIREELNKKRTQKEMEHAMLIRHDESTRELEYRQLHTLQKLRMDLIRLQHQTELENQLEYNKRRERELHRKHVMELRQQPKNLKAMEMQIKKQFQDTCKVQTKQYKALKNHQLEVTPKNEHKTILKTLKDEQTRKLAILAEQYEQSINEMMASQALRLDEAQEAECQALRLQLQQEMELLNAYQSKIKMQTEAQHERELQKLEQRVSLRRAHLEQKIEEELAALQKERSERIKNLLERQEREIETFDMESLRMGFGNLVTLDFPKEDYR
# [7] = biological target: T2, Serine/threonine-protein kinase TAO3 (Homo sapiens); conditions: at 10 µM
# [8] = biological target: T3, Serine/threonine-protein kinase TBK1 (Homo sapiens) (UniProt Q9UHD2); conditions: at 1 µM
# T3 sequence (whole entry): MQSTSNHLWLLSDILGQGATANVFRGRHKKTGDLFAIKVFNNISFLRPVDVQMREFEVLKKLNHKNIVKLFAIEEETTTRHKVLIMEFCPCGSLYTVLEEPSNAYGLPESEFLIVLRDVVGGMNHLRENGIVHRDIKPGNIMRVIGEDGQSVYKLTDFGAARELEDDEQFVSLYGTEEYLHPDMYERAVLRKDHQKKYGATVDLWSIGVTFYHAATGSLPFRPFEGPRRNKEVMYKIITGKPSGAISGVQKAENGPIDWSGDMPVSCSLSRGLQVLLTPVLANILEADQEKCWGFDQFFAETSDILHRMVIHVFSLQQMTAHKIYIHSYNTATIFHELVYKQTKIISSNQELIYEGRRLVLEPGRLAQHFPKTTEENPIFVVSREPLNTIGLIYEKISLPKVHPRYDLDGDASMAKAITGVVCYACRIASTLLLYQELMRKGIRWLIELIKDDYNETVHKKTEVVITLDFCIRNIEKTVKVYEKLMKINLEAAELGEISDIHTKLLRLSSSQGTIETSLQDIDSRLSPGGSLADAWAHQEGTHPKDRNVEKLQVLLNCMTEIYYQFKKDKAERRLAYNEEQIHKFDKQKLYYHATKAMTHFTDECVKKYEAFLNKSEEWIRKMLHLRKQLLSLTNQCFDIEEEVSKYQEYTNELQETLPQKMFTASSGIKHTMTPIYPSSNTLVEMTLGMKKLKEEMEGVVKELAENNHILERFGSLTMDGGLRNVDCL
# [9] = biological target: SRSF protein kinase 2 (Homo sapiens) (UniProt P78362); conditions: at 10 µM
# [10] = biological target: Serine/threonine-protein kinase 33 (Homo sapiens) (UniProt Q9BYT3); conditions: at 10 µM
# [11] = biological target: T4, Mitogen-activated protein kinase kinase kinase 7 (Homo sapiens) (UniProt O43318); conditions: at 10 µM
# T4 sequence (whole entry): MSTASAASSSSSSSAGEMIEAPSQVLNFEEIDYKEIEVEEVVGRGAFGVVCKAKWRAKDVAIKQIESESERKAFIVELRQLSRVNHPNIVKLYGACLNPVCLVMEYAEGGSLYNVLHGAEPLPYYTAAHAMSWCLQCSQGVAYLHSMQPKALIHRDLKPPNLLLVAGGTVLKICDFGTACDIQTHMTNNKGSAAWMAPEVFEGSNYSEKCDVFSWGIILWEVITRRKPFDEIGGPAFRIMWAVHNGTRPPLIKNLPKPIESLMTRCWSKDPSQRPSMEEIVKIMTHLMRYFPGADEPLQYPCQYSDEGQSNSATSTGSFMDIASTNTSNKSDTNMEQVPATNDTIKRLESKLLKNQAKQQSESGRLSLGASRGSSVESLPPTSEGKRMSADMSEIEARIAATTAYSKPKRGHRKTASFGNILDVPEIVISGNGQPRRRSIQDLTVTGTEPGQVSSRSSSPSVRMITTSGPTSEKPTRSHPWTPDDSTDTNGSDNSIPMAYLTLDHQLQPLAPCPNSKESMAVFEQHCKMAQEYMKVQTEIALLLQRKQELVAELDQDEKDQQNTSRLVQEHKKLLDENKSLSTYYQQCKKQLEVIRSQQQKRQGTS
# [12] = biological target: T5, Serine/threonine-protein kinase TAO1 (Homo sapiens) (UniProt Q7L7X3); conditions: at 10 µM
# T5 sequence (whole entry): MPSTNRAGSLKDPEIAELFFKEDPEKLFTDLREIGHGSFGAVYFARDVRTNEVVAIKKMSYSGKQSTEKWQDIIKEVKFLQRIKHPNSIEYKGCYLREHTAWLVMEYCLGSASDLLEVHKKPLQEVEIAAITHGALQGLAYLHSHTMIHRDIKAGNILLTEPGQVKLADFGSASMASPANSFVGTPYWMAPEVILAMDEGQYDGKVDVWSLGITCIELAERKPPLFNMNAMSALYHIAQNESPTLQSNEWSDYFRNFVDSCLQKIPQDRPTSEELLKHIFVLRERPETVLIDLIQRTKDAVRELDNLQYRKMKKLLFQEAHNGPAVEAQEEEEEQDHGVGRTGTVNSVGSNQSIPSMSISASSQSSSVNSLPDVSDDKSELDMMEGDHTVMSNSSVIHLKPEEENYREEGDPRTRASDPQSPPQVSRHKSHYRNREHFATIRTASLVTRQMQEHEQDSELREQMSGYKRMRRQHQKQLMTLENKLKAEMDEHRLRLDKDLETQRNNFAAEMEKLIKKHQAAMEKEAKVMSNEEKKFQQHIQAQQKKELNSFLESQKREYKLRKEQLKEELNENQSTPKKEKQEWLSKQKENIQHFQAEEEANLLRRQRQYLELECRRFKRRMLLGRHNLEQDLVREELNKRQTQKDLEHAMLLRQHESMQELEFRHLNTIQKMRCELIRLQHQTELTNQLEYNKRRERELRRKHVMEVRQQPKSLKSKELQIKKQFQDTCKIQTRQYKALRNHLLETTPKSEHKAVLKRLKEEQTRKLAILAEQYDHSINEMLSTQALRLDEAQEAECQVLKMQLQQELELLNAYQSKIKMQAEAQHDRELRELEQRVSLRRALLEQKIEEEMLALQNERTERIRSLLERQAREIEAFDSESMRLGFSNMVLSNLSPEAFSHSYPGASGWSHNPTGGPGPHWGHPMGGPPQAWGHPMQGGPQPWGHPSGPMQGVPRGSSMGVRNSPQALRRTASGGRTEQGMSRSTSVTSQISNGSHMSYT
# [13] = biological target: SRSF protein kinase 2 (Homo sapiens) (UniProt P78362); conditions: at 1 µM
# [14] = biological target: Serine/threonine-protein kinase 33 (Homo sapiens) (UniProt Q9BYT3); conditions: at 1 µM
# [15] = biological target: T4, Mitogen-activated protein kinase kinase kinase 7 (Homo sapiens); conditions: at 1 µM
# [16] = biological target: Tyrosine-protein kinase SYK (Homo sapiens) (UniProt P43405); conditions: at 10 µM
# [17] = biological target: T5, Serine/threonine-protein kinase TAO1 (Homo sapiens); conditions: at 1 µM
# [18] = biological target: Tyrosine-protein kinase SYK (Homo sapiens) (UniProt P43405); conditions: at 1 µM
# [19] = biological target: SRSF protein kinase 1 (Homo sapiens) (UniProt Q96SB4); conditions: at 1 µM
# [20] = biological target: SRSF protein kinase 1 (Homo sapiens) (UniProt Q96SB4); conditions: at 10 µM
# Chain of Serine/threonine-protein kinase SIK1 (Homo sapiens) (P57059 whole entry): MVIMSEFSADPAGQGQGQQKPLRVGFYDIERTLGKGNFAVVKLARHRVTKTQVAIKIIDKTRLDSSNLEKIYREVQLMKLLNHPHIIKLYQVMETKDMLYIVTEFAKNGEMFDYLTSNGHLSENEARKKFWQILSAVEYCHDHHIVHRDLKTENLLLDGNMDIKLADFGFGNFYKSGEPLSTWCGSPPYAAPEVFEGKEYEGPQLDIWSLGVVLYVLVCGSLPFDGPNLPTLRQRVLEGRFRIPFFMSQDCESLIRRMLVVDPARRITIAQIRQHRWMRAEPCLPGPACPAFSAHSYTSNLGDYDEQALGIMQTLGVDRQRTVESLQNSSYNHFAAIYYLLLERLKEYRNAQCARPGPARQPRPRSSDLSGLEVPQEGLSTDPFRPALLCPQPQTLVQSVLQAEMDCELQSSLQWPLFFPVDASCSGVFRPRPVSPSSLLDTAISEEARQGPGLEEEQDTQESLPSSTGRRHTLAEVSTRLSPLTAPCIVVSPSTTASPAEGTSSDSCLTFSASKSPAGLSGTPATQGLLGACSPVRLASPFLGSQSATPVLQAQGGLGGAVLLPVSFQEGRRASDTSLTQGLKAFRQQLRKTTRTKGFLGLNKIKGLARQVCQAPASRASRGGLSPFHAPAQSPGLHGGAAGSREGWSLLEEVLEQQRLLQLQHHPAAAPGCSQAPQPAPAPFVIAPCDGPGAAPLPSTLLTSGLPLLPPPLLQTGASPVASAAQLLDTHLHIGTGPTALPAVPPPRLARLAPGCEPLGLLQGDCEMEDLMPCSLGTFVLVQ
# Chain of SRSF protein kinase 2 (Homo sapiens) (P78362 whole entry, looked up): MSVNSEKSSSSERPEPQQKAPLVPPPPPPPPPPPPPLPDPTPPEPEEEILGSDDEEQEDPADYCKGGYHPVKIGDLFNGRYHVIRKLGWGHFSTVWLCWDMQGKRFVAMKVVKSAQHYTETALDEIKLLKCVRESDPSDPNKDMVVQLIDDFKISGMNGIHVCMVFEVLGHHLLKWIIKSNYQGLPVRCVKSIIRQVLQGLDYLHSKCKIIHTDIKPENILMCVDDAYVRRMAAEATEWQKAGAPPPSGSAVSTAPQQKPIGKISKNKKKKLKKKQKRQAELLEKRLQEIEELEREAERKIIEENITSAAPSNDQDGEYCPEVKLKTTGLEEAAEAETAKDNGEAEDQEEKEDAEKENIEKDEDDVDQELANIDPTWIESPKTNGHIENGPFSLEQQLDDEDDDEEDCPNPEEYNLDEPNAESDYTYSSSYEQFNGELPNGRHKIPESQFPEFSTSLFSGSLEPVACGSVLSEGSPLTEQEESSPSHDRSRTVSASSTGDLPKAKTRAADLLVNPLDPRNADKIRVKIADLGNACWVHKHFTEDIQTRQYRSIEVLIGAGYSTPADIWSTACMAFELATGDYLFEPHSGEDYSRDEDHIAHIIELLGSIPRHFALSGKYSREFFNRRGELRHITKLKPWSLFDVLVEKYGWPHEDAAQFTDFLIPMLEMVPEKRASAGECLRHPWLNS
# Chain of Serine/threonine-protein kinase 33 (Homo sapiens) (Q9BYT3 whole entry, looked up): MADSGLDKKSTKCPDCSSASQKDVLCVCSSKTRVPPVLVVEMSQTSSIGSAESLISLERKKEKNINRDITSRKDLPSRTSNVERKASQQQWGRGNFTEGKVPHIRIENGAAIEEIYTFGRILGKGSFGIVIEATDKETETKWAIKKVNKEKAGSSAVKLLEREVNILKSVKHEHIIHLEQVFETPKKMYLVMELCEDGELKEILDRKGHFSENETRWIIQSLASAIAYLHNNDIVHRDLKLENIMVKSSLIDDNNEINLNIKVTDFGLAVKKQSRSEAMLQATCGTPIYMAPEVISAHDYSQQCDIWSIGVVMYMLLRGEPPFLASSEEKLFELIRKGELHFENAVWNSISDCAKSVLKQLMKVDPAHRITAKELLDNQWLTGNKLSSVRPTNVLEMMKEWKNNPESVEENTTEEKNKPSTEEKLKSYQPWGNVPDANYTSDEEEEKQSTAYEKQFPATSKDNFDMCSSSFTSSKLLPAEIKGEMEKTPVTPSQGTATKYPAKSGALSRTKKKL
# Chain of Serine/threonine-protein kinase PLK2 (Homo sapiens) (Q9NYY3 whole entry, looked up): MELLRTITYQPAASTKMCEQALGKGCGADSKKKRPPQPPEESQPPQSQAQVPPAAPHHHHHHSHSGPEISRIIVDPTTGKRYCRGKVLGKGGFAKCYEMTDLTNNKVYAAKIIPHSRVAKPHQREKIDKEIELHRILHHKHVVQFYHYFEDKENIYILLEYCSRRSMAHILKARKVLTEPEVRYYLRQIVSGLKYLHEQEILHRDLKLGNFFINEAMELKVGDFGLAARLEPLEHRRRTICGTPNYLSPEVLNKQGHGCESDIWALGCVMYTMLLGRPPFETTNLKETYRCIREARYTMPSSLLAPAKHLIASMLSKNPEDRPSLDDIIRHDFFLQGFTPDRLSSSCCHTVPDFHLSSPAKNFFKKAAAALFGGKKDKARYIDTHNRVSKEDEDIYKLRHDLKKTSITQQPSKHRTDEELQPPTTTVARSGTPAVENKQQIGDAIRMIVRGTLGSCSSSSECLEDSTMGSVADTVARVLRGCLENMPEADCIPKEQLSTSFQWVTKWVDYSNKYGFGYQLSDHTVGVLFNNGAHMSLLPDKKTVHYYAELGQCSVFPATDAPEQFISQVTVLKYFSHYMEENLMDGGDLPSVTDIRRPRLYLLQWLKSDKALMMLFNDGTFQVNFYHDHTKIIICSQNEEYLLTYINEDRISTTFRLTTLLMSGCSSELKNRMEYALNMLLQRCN
# Chain of SRSF protein kinase 1 (Homo sapiens) (Q96SB4 whole entry): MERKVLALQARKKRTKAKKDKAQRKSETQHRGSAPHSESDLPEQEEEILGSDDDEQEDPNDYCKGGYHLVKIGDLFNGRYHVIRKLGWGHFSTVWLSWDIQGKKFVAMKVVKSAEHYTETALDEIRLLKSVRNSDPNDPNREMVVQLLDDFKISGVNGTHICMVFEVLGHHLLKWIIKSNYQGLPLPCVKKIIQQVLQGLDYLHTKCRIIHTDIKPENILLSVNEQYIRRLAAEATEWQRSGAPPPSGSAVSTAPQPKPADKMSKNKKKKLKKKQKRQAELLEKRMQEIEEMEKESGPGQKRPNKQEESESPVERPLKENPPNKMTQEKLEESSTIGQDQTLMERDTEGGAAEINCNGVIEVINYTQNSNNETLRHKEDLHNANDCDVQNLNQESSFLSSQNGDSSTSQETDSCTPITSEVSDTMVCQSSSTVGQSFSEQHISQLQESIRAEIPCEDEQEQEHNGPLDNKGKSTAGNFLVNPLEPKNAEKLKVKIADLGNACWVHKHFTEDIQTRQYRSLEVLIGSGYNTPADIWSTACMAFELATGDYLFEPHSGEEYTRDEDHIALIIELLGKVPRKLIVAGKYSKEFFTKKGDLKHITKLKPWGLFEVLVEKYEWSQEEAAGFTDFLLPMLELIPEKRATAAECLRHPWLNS
smiles,measurement,setting,value
N#C/C(=C1/Nc2ccccc2S1)c1ccnc(NCCc2cccnc2)n1,residual activity,[1],78%
same,residual activity,[2],97%
same,residual activity,[3],71%
same,residual activity,[4],68%
same,residual activity,[5],24%
same,residual activity,[6],84%
same,residual activity,[7],37%
same,residual activity,[8],71%
N#Cc1c(NC(=O)c2cccc3ccccc23)sc2c1CCCC2,residual activity,[9],92%
same,residual activity,[10],92%
same,residual activity,[11],93%
same,residual activity,[12],93%
same,residual activity,[5],99%
same,residual activity,[7],88%
same,residual activity,[8],67%
O=C1Nc2ccccc2/C1=C\c1c(Cl)[nH]c2ccccc12,residual activity,[13],100%
same,residual activity,[9],83%
same,residual activity,[14],99%
same,residual activity,[10],85%
same,residual activity,[2],99%
same,residual activity,[3],80%
same,residual activity,[15],99%
same,residual activity,[11],77%
same,residual activity,[12],63%
same,residual activity,[5],44%
same,residual activity,[6],85%
same,residual activity,[7],40%
same,residual activity,[8],72%
Nc1ncnc2c1cnn2-c1ccccc1,residual activity,[1],138%
same,residual activity,[9],97%
same,residual activity,[14],97%
same,residual activity,[10],100%
same,residual activity,[3],97%
same,residual activity,[16],92%
same,residual activity,[15],89%
same,residual activity,[11],88%
same,residual activity,[17],94%
same,residual activity,[12],80%
same,residual activity,[6],100%
same,residual activity,[7],87%
O=C(Nc1ccc(Cl)cc1)c1ccccc1NCc1ccncc1,residual activity,[4],101%
same,residual activity,[5],61%
c1ccc(-c2cnc(Nc3ccc(OCCN4CCCC4)cc3)s2)cc1,residual activity,[1],10%
same,residual activity,[18],129%
same,residual activity,[16],72%
same,residual activity,[11],74%
same,residual activity,[17],82%
same,residual activity,[12],28%
same,residual activity,[4],81%
same,residual activity,[5],21%
same,residual activity,[6],82%
same,residual activity,[7],27%
same,residual activity,[8],70%
COc1cc2ncnc(Nc3cccc(Cl)c3)c2cc1OC,residual activity,[19],101%
same,residual activity,[20],108%
same,residual activity,[13],104%
same,residual activity,[2],109%
same,residual activity,[3],82%
same,residual activity,[18],121%
same,residual activity,[16],71%
same,residual activity,[17],102%
same,residual activity,[12],76%
same,residual activity,[4],113%
same,residual activity,[5],86%
same,residual activity,[6],102%
